Anthrax LF inh2: blocks Bacillus anthracis lethal factor protease. inhibition, % at 10 µM. AID 588501. 0.12% of 360,000 active. multiplex microsphere protease cleavage assay, LF; also: plate controls were buffer without enzyme for full effect and enzyme alone for no effect
Target sequence (P15917 whole entry, looked up): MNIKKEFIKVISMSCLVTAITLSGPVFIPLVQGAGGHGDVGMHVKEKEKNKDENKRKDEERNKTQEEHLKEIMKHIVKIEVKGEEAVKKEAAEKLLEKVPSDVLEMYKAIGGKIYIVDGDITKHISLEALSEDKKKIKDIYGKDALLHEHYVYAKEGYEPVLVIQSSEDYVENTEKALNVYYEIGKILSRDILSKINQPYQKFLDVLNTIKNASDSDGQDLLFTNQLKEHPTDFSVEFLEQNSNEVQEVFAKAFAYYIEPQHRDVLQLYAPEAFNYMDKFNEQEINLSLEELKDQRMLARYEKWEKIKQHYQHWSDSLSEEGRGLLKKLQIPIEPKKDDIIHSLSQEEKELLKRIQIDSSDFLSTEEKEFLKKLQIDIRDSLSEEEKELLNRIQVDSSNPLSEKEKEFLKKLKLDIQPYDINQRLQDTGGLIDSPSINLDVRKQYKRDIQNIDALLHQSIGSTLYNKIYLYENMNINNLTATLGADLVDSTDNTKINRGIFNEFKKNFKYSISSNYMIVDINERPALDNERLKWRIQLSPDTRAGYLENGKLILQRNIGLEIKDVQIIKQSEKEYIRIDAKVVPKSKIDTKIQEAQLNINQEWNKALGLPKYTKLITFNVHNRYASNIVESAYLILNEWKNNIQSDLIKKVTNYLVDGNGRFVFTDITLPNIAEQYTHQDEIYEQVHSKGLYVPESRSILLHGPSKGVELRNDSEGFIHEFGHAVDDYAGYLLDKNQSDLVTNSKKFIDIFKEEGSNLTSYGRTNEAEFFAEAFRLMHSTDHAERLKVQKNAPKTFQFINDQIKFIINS
Bead autofluor: flagged as autofluorescent in microsphere protease counterscreen. 3.1% of 360,000 active. fluorescence intensity (no concentration beside the values). compound autofluorescence counterscreen, microsphere flow cytometry; hits give high values. AID 624483; in the data active = fluorescence intensity above about 16000; inconclusive = no clear call, values can overlap the other calls
BoNT F protease: inhibitors of Botulinum neurotoxin F light chain protease. Multiplex microsphere protease cleavage assay, flow cytometry. 0.22% of 360,000 active. AID 588497. inhibition, % at 10 µM; in the data active = inhibition above about 35%, passing the limit was not always enough; inconclusive = no clear call, values can overlap the other calls; also: plate controls were buffer without enzyme for full effect and enzyme alone for no effect
BoNT-A LC inh2: BoNT A light chain protease inhibition; multiplex microsphere protease substrate cleavage, flow cytometry; inhibition, % at 10 µM; 0.17% of 360,000 active; AID 588499; also: plate controls were buffer without enzyme for full effect and enzyme alone for no effect
The depositor's hits bear a star; ? = inconclusive. Only some compounds are listed: those with a hit (about 3.5% of all), similar ones and a draw of the others. Rule as the data show it, unless noted: active = inhibition above about 30%; inconclusive = no clear call, values can overlap the other calls; inactive = below that.

SMILES	Anthrax LF inh2	Bead autofluor	BoNT F protease	BoNT-A LC inh2
Cc1ccc(NC(=O)c2c(C(F)(F)F)nn(C)c2SCc2cccc(C(F)(F)F)c2)cc1C	-5	16554*	-8	-2
CCOc1cc(C2C(C(=O)OC)=CN(Cc3ccc(Cl)cc3)C=C2C(=O)OC)ccc1O	-8	3776	48*	4
CCOc1nc(NCCc2ccc(OC)c(OC)c2)nc(N2CCN(c3ccc(OC)cc3)CC2)n1	-2	23445*	-1	-1
COC(=O)c1cccc(NC(=O)Cn2cnc3ccccc3c2=O)c1	-2	5861	6	1
CSc1nnc(-c2cccs2)n1-c1ccccc1	1	20664*	9	8
Cc1ccc(NC(=O)NCCCN2CCCC2=O)cc1C	-6	4794	3	-2
CCc1nc2ccc(C(=O)NCc3ccccc3OC)cn2c1N(C)Cc1ccc(OC)cc1	1	3836	4	0
Cn1c2c(c(=O)n(C)c1=O)CN(CCCN1CCOCC1)CN2	-1	16352*	0	1
COc1cccc(S(=O)(=O)N(C)C[C@H]2OCc3cn(nn3)CCCC(=O)N([C@@H](C)CO)C[C@@H]2C)c1	-2	4306	-10	-1
O=c1cccc2n1CC1CC2CN(Cc2cccc(Cl)c2Cl)C1 (stereo not drawn)	0	20838*	-1	0
O=C(CC1C[C@H](C(=O)N2CCOCC2)[C@@]2(CCC3CCCC3)c3[nH]c4ccccc4c3CCN2C1=O)NCCc1ccccn1 (stereo partly drawn)	0	3780	-2	0
COCCNCCCOc1ccc(Cl)cc1Br	-1	2530	1	1
CCCCn1c(Nc2ccccc2)nc2ccccc21	-2	16689*	-4	-1
Cn1c(=O)c2c(nc(NCc3ccco3)n2CCc2ccccc2)n(C)c1=O	-2	2986	-3	1
CCC1(c2ccc(F)cc2)NC(=O)N(CC(=O)Nc2cccc(S(=O)(=O)N3CCOCC3)c2)C1=O (stereo not drawn)	-12	2864	-6	0
CCOC(=O)c1c(C)c(C(=O)NCCN2CCOCC2)c(C)n1C	-14	13279	13	13
CCOC(=O)/C=C1/SCC(=O)N1CC(=O)Nc1ccc2c(c1)CCC2	-2	3907	2	0
Cc1cc(C)c(SSc2nnnn2-c2ccccc2)c(C)c1	-4	2867	-2	0
CCc1noc(C)c1C(=O)N(C)CC(=O)Nc1cccc(OC)c1	1	5352	-13	2
Cc1ccc2c(=O)cc(C(=O)NC3CCS(=O)(=O)C3)oc2c1C (stereo not drawn)	-1	5934	4	1
O=C(O)C(SC(C(=O)O)c1ccccc1)c1ccccc1 (stereo not drawn)	0	2811	-4	0
O=C(C1CCN(S(=O)(=O)c2ccc(F)cc2)CC1)N1CC=C(c2ccccc2)CC1	-13	17943*	4	4
CC(C)(C)S(=O)N1Cc2cc(CO)cc(CCO)c2[C@@H]1CCO (stereo partly drawn)	-2	3587	-4	0
COc1ccccc1N(C(=O)c1snc(C(N)=O)c1N)C(C(=O)NC1CCCC1)c1ccco1 (stereo not drawn)	-1	23621*	-2	-1
CCCCCC(=O)Nc1c(-c2ccc(OC)cc2)c(=O)c2ccccc2n1C	-4	21066*	5	4
SMILES	Anthrax LF inh2	Bead autofluor	BoNT F protease	BoNT-A LC inh2
CN1CCCC1CN1CCCC1 (stereo not drawn)	-15	6209	-21	-1
CC1CCN(C(=O)C(C)NCc2ccc(F)cc2)CC1 (stereo not drawn)	4	3808	?	-1
CCOc1ccc2oc(-c3ccccc3)c(C(=O)O)c2c1	4	4320	-3	0
O=c1[nH]c(SCc2ccc(Cl)cc2)nc2c1CCC2	-2	4262	?	0
CCOC(=O)c1cccc(NS(=O)(=O)c2c(C)[nH]c(=O)[nH]c2=O)c1	-10	19045*	1	1
COc1ccc2nc(C)cc(Nc3ccc(C)cc3)c2c1	8	3745	?	-2
N[C@@H](Cc1c[nH]c2ccccc12)c1nnc(SCc2ccc(F)cc2)o1	-3	24676*	-4	?
CCC1Oc2ccc(C)cc2N(CC(=O)N(Cc2ccc3c(c2)OCO3)CC2CCCO2)C1=O (stereo not drawn)	2	24977*	-4	-2
COC(=O)c1cc(NC(=O)CCc2c(C)nc3ncnn3c2C)cc(C(=O)OC)c1	0	17830*	-6	-4
COc1cccc(NC(=O)C2(C)CCN2Cc2ccccc2OC(F)F)c1 (stereo not drawn)	2	3609	0	0
COc1ccc(C(=O)N2CCCC2)cc1S(=O)(=O)N1CCOCC1	2	20709*	-2	0
CC(O)c1cccc(NC2=CC(=O)CC(C)(C)C2)c1 (stereo not drawn)	-4	22635*	1	2
COc1ccc(Cc2c(-c3ccccc3)nc3ccc(Br)cn23)c(C)c1	21	5928	-1	40*
COc1ccc(C(=O)N2CCC(n3nccc3NC(=O)C3CCOC3)CC2)cc1 (stereo not drawn)	0	6052	0	1
O=c1oc2ccccc2cc1-c1nc2c(s1)CCc1ccccc1-2	27	3123	18	64*
CC(C)(C)SCCNS(=O)(=O)c1ccccc1	4	7227	2	0
Cc1nn(C)cc1CNC(=O)c1cccc(Br)c1	0	3431	12	1
CN1CCN(CC(=O)Nc2c(C(=O)C3CC3)oc3ccccc23)CC1	-1	22556*	0	1
CC(=O)c1cccc(NC(=O)c2cc(S(=O)(=O)N3CCOCC3)cs2)c1	0	6417	-6	0
CCn1cc(C(=O)NCc2ccco2)c(=O)c2cc(S(=O)(=O)N3CCC(C)CC3)ccc21	-11	20447*	0	2
CCC1CCCCN1C/C=C/c1ccccc1[N+](=O)[O-] (stereo not drawn)	2	20733*	8	7
N#CC1=C(SCc2ccccc2)NC(=O)CC1c1ccco1 (stereo not drawn)	-5	20548*	-2	0
COc1ccccc1NC(=O)CN1CCN(c2ccccn2)CC1	-2	20530*	-1	-1
CCCS(=O)(=O)NCc1cn2cccc(C)c2n1	-3	9905	-16	-2
CCOCCCN1CN(Cc2ccco2)CNC1=S	6	4161	-6	0
CCOC(=O)CCC(=O)Nc1ccc(S(=O)(=O)Nc2cc(OC)nc(OC)n2)cc1	-11	3987	?	-2
O=C(N/N=C\c1c(O)ccc2ccccc12)c1cncc(Br)c1	8	3289	26	42*
CCOC(=O)NC(Nc1nc2ccccc2s1)(C(=O)OCC)C(F)(F)F (stereo not drawn)	-3	25071*	-8	-6
COC(=O)c1ccc(N/C(C)=C/C(=O)c2ccc(C)o2)cc1	-4	16289*	-1	0
